Data as given in PubChem BioAssay (NCI).
This is part of a sample that, as a whole, favours compounds with a hit. Of some 83,000 tested, about 20% had one in any assay.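 The endpoint reported here, percent growth, reads 100 for growth as untreated, 0 for no net growth and -100 for all cells dead.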 Values without a mark were called inactive. Active and inactive are the calls of the source. The calls were made as follows: active = growth percent below 10; inactive = the rest.

Assays:
Assay in all cases: NCI-60 one-dose screen, 48 h (100 = growth as untreated, 0 = no growth, -100 = all killed)
Details in all cases: 10 µM
[1] = system: BT-549 breast
[2] = system: MDA-MB-435 melanoma
[3] = system: SW-620 colon
[4] = system: MCF7 breast
[5] = system: HCT-116 colon
[6] = system: HCC-2998 colon
[7] = system: KM12 colon

| Compound | growth [1] | growth [2] | growth [3] | growth [4] | growth [5] | growth [6] | growth [7] |
| --- | --- | --- | --- | --- | --- | --- | --- |
| O=C(Nc1cccc(-n2cc(-c3ccncc3)c(-c3cc(O)cc(Cl)c3)n2)c1)c1cc(C(F)(F)F)cc(C(F)(F)F)c1 | 73.4% | 45.6% | 61% | 23% | 24.5% | 28.9% | 21.2% |
| O=S(=O)(NCCCNc1nccc(-c2c(-c3ccc(F)cc3)nc3sccn23)n1)c1ccc2ccccc2c1 | 46.1% | 25.7% | 51.9% | 30.3% | 37.2% | 7.22% (active) | 19.9% |
| Cc1ccc(Nc2nnc(-c3cc(-c4ccncc4)n(-c4ccccc4)n3)s2)cc1 | 64.8% | 78.3% | 94% | 80.3% | 51.3% | 57.1% | 50.8% |
| O=C(N/N=C/c1cc2ccccc2c2ccccc12)c1cc(O)c(O)c(O)c1 | 49.4% | 35.3% | 25.4% | 67.6% | 26% | 94.5% | 83.2% |
| C=C(Cl)[C@@](Cl)(CBr)CC[C@@H](Br)C(C)(C)Cl | 78.6% | -24.2% (active) | -61.7% (active) | -51.7% (active) | -94.6% (active) | -96.9% (active) | -94.2% (active) |
| Cc1cc(=O)n2nnc3c4ccccc4ccc3n12 | 72.8% | 104% | -62% (active) | 45% | 8.71% (active) | 105% | 91.2% |
| CCN1CCN(c2nc3ccccc3c3c(=O)c4ccccc4sc23)CC1 | 69% | 47.9% | 24% | 28.3% | 27.5% | 57.2% | 36.1% |
| CC12O[C@H](C[C@@H](OC(=O)c3ccccc3)[C@H]1O)n1c3ccccc3c3c4c(c5c6ccccc6n2c5c31)C(=O)NC4=O | 84.8% | 60.2% | 60.2% | 69.3% | 70.1% | 87.2% | 19.3% |
| COc1ccc2c(c1)-c1c(c3cc(OC)ccc3n(CCN(C)C)c1=O)C2=O | 64.2% | 21.8% | -8.7% (active) | -0.273% (active) | -21.2% (active) | 34.9% | 8.92% (active) |
| CS(=O)(=O)Nc1ccc(Nc2c3ccccc3nc3cc([N+](=O)[O-])ccc23)cc1 | 32.5% | 39.7% | 7.02% (active) | 2.38% (active) | 4.91% (active) | 32.3% | -35.7% (active) |
| N#Cc1ncc(-c2ccc(C(F)(F)F)cc2)c(NCc2cc(C(F)(F)F)cc(C(F)(F)F)c2)n1 | 21.8% | 12.2% | 14.5% | 8.58% (active) | 7.85% (active) | 45% | 10.2% |
| O=C(O)c1ccc(P(=O)(O)O)c([N+](=O)[O-])c1 | 102% | 96% | 98.2% | 99.3% | 113% | 111% | 105% |
| CCN(CC)CCOc1nc2ccccc2c2c1-c1ccc(OC)cc1C2=O | 60.8% | -6.62% (active) | -13.3% (active) | 0.376% (active) | -93% (active) | 14.8% | -45.2% (active) |
| CCN1CCCC1CNC(=O)c1ncc(-c2ccc(C(F)(F)F)cc2)c(NC2CCCCCC2)n1 (stereo unspecified) | 99.2% | 72.6% | 96.2% | 43.6% | 54.9% | 72.4% | 75.3% |
| COc1ccc2c(c1)sc1nc(-c3ccccc3)c(-c3ccc(O)c(OC)c3)n12 | 68.2% | -24.6% (active) | 39.9% | 93.4% | 33.2% | 42.5% | 37.1% |
| O=C(C[P+](c1ccccc1)(c1ccccc1)c1ccccc1)C[P+](c1ccccc1)(c1ccccc1)c1ccccc1 | -89.2% (active) | -80.6% (active) | -71.9% (active) | -69.8% (active) | -93.3% (active) | -83.9% (active) | -75.5% (active) |
| c1ccc(CP(Cc2ccccc2)c2ccccc2)cc1 | 96.2% | 75.5% | 105% | 96.7% | 100% | 101% | 103% |
| O=C(N/N=C/c1ccccc1)C(Oc1ccccc1)c1ccccc1 (stereo unspecified) | 105% | 44% | 96.2% | 97.9% | 87.2% | 97.3% | 84.5% |
| COc1ccc(Nc2ccnc(NCCNc3ccnc4cc(Cl)ccc34)n2)cc1 | 61% | -39.1% (active) | 36.4% | 14.3% | 3.11% (active) | 41.1% | 62.2% |
| CC/C(=N\N=C(/CC)c1ccc(Br)cc1)c1ccc(Br)cc1 | 91.1% | 106% | 102% | 90.9% | 78.1% | 99.4% | 99.5% |
| COc1ccc(-c2nn(-c3cccc(NC(=O)c4cc(C(F)(F)F)cc(C(F)(F)F)c4)c3)cc2-c2ccncc2)cc1Cl | 87.3% | 6.11% (active) | 79.2% | 54.2% | 57.6% | 71.1% | 48.8% |
| COc1cc(-c2nnc(-c3c(-c4ccc(F)cc4)nc4ccccn34)o2)cc(OC)c1OC | 66.1% | 93.5% | 90% | 73.3% | 34.1% | 105% | 81.7% |
| OCC1OC(n2cnc3c(N/N=C\c4ccccn4)ncnc32)C(O)C1O (stereo unspecified) | 44.3% | 23.6% | 23.9% | 16.8% | 11.9% | 10.9% | 26.7% |
| FC(F)(F)c1ccc2nc(-c3nc(-c4ccccc4)n4ccccc34)[nH]c2c1 | 85.9% | 87.5% | 72% | 38.3% | 8.85% (active) | 82.6% | 52.4% |

| Compound | growth [1] | growth [2] | growth [3] | growth [4] | growth [5] | growth [6] | growth [7] |
| --- | --- | --- | --- | --- | --- | --- | --- |
| COc1ccc(NC(=O)Cc2nc3nc4sc(C)c(C)c4c(=O)n3[nH]2)cc1 | 103% | 105% | 104% | 96% | 101% | 98.1% | 104% |
| COc1ccc(C(=O)/C=C/c2cc(-c3cc(OC)c(OC)c(OC)c3)n[nH]2)cc1 | 14.4% | 15.6% | -37.6% (active) | 16.5% | -76.3% (active) | 91.3% | -60.1% (active) |
| COc1ccc(-c2nn(-c3cccc(NC(=O)c4cccc(C(F)(F)F)c4)c3)cc2-c2ccncc2)cc1Cl | 35% | -67.9% (active) | 36% | 9.92% (active) | 14.5% | 33.6% | 15.4% |
| Clc1cc2c(c(CSc3nc4ccccc4n4cccc34)c1)OCOC2 | 81.2% | 92.2% | 94.4% | 8.11% (active) | 80% | 85.4% | 88.4% |
| CCCCCCNC(=O)Oc1ccc(/C(=C(/CC)Cc2ccccc2)c2ccc(OCCN3CCCCC3)cc2)cc1 | 97.4% | 89% | 79.1% | 28.8% | 62.8% | 87.3% | 84% |
| COc1ccc(-c2nc3ncccn3c2-c2nnc(-c3ccsc3C)o2)cc1 | 63.6% | 94.6% | 94.6% | 77.1% | 88.9% | 102% | 98.6% |
| Cc1ccc(C(=O)Nc2cccc(F)c2)cc1NC(=O)C1(c2ncnc3[nH]ccc23)CC1 | 93.4% | 74% | 67% | 87.1% | 44.5% | 60.5% | 82.7% |
| CCCCCCCCCCCCC1C/C=C\CCCC(=O)O1 (stereo unspecified) | 127% | 105% | 104% | 91.7% | 105% | 129% | 112% |
| O=C(Nc1ccc(CN2CCc3nc4cc(O)c(O)cc4cc32)cc1)c1ccc(Cl)c(Cl)c1 | 101% | 100% | 97.2% | 93.7% | 100% | 112% | 99.9% |
| O=C(Nc1cccc(Br)c1)c1cc(=O)[nH]c2ccccc12 | 82.1% | 101% | 102% | 84% | 109% | 104% | 101% |
| O=C(O)CN1C(=O)c2cccc3cccc(c23)C1=O | 104% | 104% | 106% | 87.4% | 102% | 103% | 107% |
| COc1ccc2c(c1)nc(N)c1c3cccnc3cn21 | 44.3% | -14.3% (active) | 20.5% | 20.4% | 10.8% | 20.2% | 17.1% |
| O=c1[nH]c2ccc(Cl)cc2c2ccccc12 | 100% | 72.1% | 102% | 93.1% | 38.4% | 52.4% | 65.2% |
| O=C(/C=C/c1cc2ccccc2[nH]c1=O)c1ccc2c(c1)OCO2 | 84.2% | 95.7% | 99.6% | 80.6% | 81.6% | 105% | 92.3% |
| CCCCCCCCCCCCCCCC(=O)OC1[C@@H](OC(=O)CCCCCCCCCCCCCCC)[C@@H](C(=O)N[C@@H](CCCCN)C(=O)OC)O[C@H]1n1cnc2c(=O)[nH]c(NC(=O)C(C)C)nc21 (stereo partly specified) | 105% | 99.6% | 104% | 96.4% | 85.4% | 101% | 95% |
| C/C(N)=C(\C#N)C(=O)c1ccccc1 | 113% | 100% | 106% | 96.6% | 102% | 102% | 107% |
| COc1ccc(-c2nn(-c3cccc(NC(=O)Nc4ccc(Cl)c(C(F)(F)F)c4)c3)cc2-c2ccncc2)cc1Cl | 11.2% | -24.3% (active) | 17.7% | 1.57% (active) | 8.61% (active) | 37.7% | 4% (active) |
| CCOCC(=O)C(C#N)c1ccc(Cl)c(Cl)c1 (stereo unspecified) | 104% | 92.8% | 102% | 92.2% | 105% | 106% | 107% |
| CSc1nc(=O)n(Cc2ccc(Cl)cc2)c(=O)[nH]1 | 98% | 114% | 110% | 99.3% | 103% | 103% | 108% |
| O=[N+]([O-])c1ccc(Oc2cc(Cl)c(Cl)cc2Cl)c(C(F)(F)F)c1 | 110% | 95.6% | 106% | 97.9% | 102% | 123% | 101% |
| CN1CCC(CNc2cc(C3(C(=O)Nc4cc(C(=O)Nc5ccc(Cl)c(C(F)(F)F)c5)ccc4F)CC3)ncn2)CC1 | 52.5% | -53.1% (active) | -9.83% (active) | -43% (active) | 8.41% (active) | 22.8% | 36.1% |
| CC(C)=CCc1cc(O)cc2c1OC(C=C(C)C)C1=C2C(=O)C2=C(NCCS2(=O)=O)C1=O (stereo unspecified) | 18.3% | -56.4% (active) | 4.68% (active) | -54.5% (active) | -15.4% (active) | -12.6% (active) | 43.3% |
| N#CSCC1CC(O)(c2ccccc2)CC(c2ccc(Cl)cc2)O1 (stereo unspecified) | -11.5% (active) | 3.01% (active) | -53.5% (active) | 14.7% | 10.1% | 94.9% | 22.3% |
| COc1cc(NC(=O)CSc2nc3ccccc3c(=O)n2CCc2ccccc2)cc(OC)c1OC | -4.65% (active) | 32.1% | 48.6% | 51% | -0.608% (active) | 35% | 7.82% (active) |
